The whole screen tested about 360,000 compounds, of which about 2,400 (0.67%) were called active. Only a selection was taken, and actives are over-represented in it overall. Unmarked numbers belong to inactive results.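 Rule for the calls: active = activation above a run cutoff, the mean activation of all tested compounds plus 3 SD (cut at about 14% in these data); inactive = the rest.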

The target of the experiment is 5-hydroxytryptamine receptor 2A (Mus musculus) (UniProt P35363). The experiment is described as follows: activation of mouse 5-HT2A receptor – cell-based, luminescence, primary screen (AID 624169).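 Note: 0% = plate median of compound wells and 100% = 30 µM serotonin.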 Conditions: CHO-K1 mHTR2A beta-arrestin complementation, at 7.6 µM, stronger effect = higher value, percent of 30 µM serotonin response.
Chain of 5-hydroxytryptamine receptor 2A (Mus musculus) (P35363 whole entry, looked up): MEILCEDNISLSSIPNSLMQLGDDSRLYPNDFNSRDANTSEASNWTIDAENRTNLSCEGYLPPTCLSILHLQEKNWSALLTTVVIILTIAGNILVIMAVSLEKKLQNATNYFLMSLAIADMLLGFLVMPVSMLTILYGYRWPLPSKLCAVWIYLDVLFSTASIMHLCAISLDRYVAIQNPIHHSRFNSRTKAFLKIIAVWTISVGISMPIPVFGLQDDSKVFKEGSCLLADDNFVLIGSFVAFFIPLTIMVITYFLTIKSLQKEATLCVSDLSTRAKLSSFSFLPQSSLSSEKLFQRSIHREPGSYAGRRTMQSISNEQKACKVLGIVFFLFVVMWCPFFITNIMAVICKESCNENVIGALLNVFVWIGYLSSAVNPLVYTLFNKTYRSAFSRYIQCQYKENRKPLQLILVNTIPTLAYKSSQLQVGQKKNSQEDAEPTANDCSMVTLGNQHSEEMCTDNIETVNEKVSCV
In the case of `COCCCN1C(=O)c2ccc(C(=O)OCC(=O)NCc3ccccc3OC)cc2C1=O`, the activation was -1.38%.
As for `O=S(=O)(Cc1cc(Cl)nc(-c2cccnc2)n1)c1ccccc1`, the figure is -2.49%; as for `Cc1ccc(NC(=O)CCOc2ccccc2)cc1S(=O)(=O)Nc1ccccc1Cl`, 15.2% (active); as for `COc1ccccc1/C=C/C(=O)NC(=S)N1CCOCC1`, -0.42%.
The figure for `O=C(CCC(=O)N1CCN(S(=O)(=O)c2ccc(Cl)cc2)CC1)NCc1cccc(C(F)(F)F)c1` is -0.98%; for `CCOC(=O)[C@]12CCCC=C1N(CCC1=CCCCC1)C(=O)[C@H](CC(=O)NCCCCc1ccccc1)C2` it is 3.93%.
The figure for `Nc1c(N(CCO)C(=O)C2CCCCC2)c(=O)[nH]c(=O)n1Cc1ccccc1` is -0.82%; for `COC(=O)CC(=O)N1CCN(c2ccc(Cl)c(Cl)c2)CC1` it is 34.5% (active); for `CCc1ccc(N2CC(C(=O)Nc3ccc(S(=O)(=O)Nc4nccs4)cc3)CC2=O)cc1` (stereo not given) it is -3.72%.
Take `COc1ccc2c(c1)C(C)=CC(C)(C)N2C(=O)CNCc1ccc2c(c1)OCO2`: the activation is -18.1%.
The figure for `CSc1nsc(SCC(=O)Nc2cc(C(=O)O)ccc2C)n1` is 15.6% (active); for `O=C(Nc1cccc2c1CCCC2)C1CCN(C(=O)NC2CCCCC2)CC1` it is 2.77%.
The figure for `Cc1cc(C)n(-c2ccc(NC(=O)C3CCCCN3C(=O)c3cccs3)cc2)n1` (stereo not given) is -0.84%; for `CC(C)CNC(=S)NNC(=O)c1ccccc1OC(F)F` it is 1.02%; for `CCOC(=O)N1CCN(C(=O)C[C@@H]2C[C@@]3(C(=O)OC)CCCCC=C3N(CCC3=CCCCC3)C2=O)CC1` it is -5.86%.
As for `COc1cccc(OC)c1OCCN1CCN(C(=O)c2ccco2)CC1`, the figure is 14.4% (active).
For the compound `O=C(CSc1nnc(N2CCOCC2)n1-c1cccc(F)c1)N1CCN(c2ccccn2)CC1`, the activation was -5.52%.
The figure for `COc1cc(NC(=O)COC(=O)c2cc(S(=O)(=O)N3CCOCC3)ccc2F)cc(OC)c1` is 2.06%; for `O=S1(=O)CC(N2CCN(Cc3ccccc3F)CC2)CN1Cc1cn(Cc2ccccc2)nn1` (stereo not given) it is 0.73%.
As for `C/C(=N/NC(=O)c1ccc(Br)o1)c1ccc(C)o1`, the activation was 0.28%.
The figure for `COc1ccc(NC(=O)COC(=O)c2ccncc2)c(OC)c1` is -1.11%; for `C[C@H](O)[C@@H]1C(=O)N2CCc3ccc(N4CCOCC4)cc3[C@@H]2C[C@@H]1N(C)C(=O)C(C)(C)C` it is 9.06%; for `Oc1ccc(CN2CCN(c3ncccn3)CC2)cc1` it is 30.1% (active).
As for `C=C1c2c(Cl)ccc(O)c2C(O)=C2C(=O)[C@]3(O)C(O)=C(C(N)=O)C(=O)[C@@H](N(C)C)[C@@H]3[C@@H](O)C12` (stereo not given in full), the figure is -1.23%.
The figure for `O=Cc1cn(CCOc2ccc(F)cc2)c2ccccc12` is -3.3%.
For `CC(=O)c1cc(CN2CCC(n3nccc3NC(=O)c3ccccc3Cl)CC2)cs1`, the activation is 1.51%.
With `CC(C)c1nc(CNC(=O)CC2C(=O)NCCN2Cc2ccoc2)cs1` (stereo not given), the activation is 2.97%.
The figure for `CC1(C)CC(=O)C=C(c2ccccc2CO)C1=O` is 3.89%.
The figure for `COc1ccc(NC(=O)CC2COc3ccccc3O2)c(OC)c1` (stereo not given) is 2.64%.
As for `CC(C)(C)C(=O)OCc1nc(-c2ccc(O)c(O)c2)cs1`, the figure is 14.9% (active); as for `O=C(c1ccco1)N1CCN(C(=O)c2ccc(COc3ccc(F)cc3)o2)CC1`, 2.33%.
Consider `CC(=O)C1=C(O)C(=O)N(c2ccc(S(N)(=O)=O)cc2)C1c1ccccc1F` (stereo not given), for which the activation is 3.54%.
As for `CC(C)(C)NC(=O)NC(=O)CN1CCC(Cc2ccccc2)CC1`, the figure is 0.69%; as for `Cn1c(=NC(=O)c2ccco2)sc2cccc(F)c21`, 2.52%; as for `Cc1ccccc1CSCC(=O)NC(=O)NC(C)(C)C`, 19.9% (active).
Regarding `O=C(O)CN(Cc1ccco1)S(=O)(=O)c1ccc(F)cc1`, the activation was -0.4%.
For the compound `COCCN(CCOC)S(=O)(=O)NC[C@H]1O[C@@H](n2cnc3c(N)ncnc32)[C@H](O)[C@@H]1O`, the activation is 4.4%.
The figure for `Cc1ccc(N2C(=O)C3N=NN(CC(=O)N4N=C(c5cccc6ccccc56)CC4c4ccccc4)C3C2=O)cc1` (stereo not given) is 17.6% (active); for `Cc1noc(C)c1COc1ccccc1C(=O)N(C)CC(=O)Nc1cccc(F)c1` it is -2.16%.
As for `COc1ccc(NS(=O)(=O)c2cc(C(=O)Nc3ccccc3C(=O)O)ccc2C)cc1`, the activation is 17.9% (active).
The figure for `CC(C)NS(=O)(=O)c1ccc(CCC(=O)N2CCOCC2)cc1` is -3.51%.
As for `CCCC(=O)N1c2ccc(-c3csc(N)n3)cc2CC1C` (stereo not given), the figure is 1.22%; as for `CCc1ccc(CN(C)C(=O)C2CCC(=O)N(Cc3cccc(OC)c3)C2)nc1` (stereo not given), 6.04%; as for `COc1ccccc1N1CC(C(=O)NCCN2C(=O)S/C(=C\c3cccnc3)C2=O)CC1=O` (stereo not given), -0.83%.
The figure for `Cn1cccc1C(=O)OCC(=O)c1ccc(Br)s1` is -5.88%; for `O=C(c1ccco1)N1CCN(CCOc2ccccc2)CC1` it is 16.4% (active).
As for `COc1ccccc1CN1CCN(Cc2cc(OC)c(OC)cc2OC)CC1`, the activation is 25.8% (active).
As for `CC1(C)CCSC(/C=C/c2ccccc2)=N1`, the figure is -2.29%; as for `Cn1c(=NC(=O)c2cnccn2)sc2ccccc21`, -2.18%.
The figure for `Cn1c2c(c(=O)n(C)c1=O)C(c1ccc(O)cc1)Nc1ccccc1O2` (stereo not given) is 27% (active); for `CC(C)COP(=O)(c1ccc(N(C)C)cc1)C(Nc1ccccc1)c1cccnc1` (stereo not given) it is -1.14%.
The figure for `CCN(CC)CCn1cnc2c1c(=O)n(CCOC(=O)c1cc(OC)c(OC)c(OC)c1)c(=O)n2C` is -1.4%; for `O=C(OCc1cn([C@H]2C[C@H](c3ccccc3)N(C(=O)c3cccs3)C[C@@H]2O)nn1)c1ccccc1` it is 0.06%.
As for `O=C(NCCCN1CCCCCC1)C1CC(=O)N(C2CCCC2)C1` (stereo not given), the activation is 2.65%.
As for `O=C(NCc1ccccc1Cl)C1CCN(S(=O)(=O)N2CCOCC2)CC1`, the figure is 2.15%; as for `COc1ccc(/C=N/Nc2ccccc2C(=O)O)cc1`, 15.9% (active); as for `CC(=O)c1ccc(OCCCC(=O)Nc2ccc(C)c(S(=O)(=O)N3CCOCC3)c2)cc1`, 4.29%.
The figure for `Cc1ccc2nc(NC(=O)C3CCN(S(=O)(=O)c4ccc5c(c4)oc(=O)n5C)CC3)sc2c1` is -3.71%; for `CSc1ncnc2c1ncn2CCCNCc1ccco1` it is 5.16%; for `C#CCSc1nnc(-c2sc3ccccc3c2Cl)o1` it is 3.02%.
